{
  "source": "the supplement of paper PMC3334620",
  "note": "The full ranking holds about 33,000 sequences; the median of “E-score (-0.5 to 0.5)” is about -0.016, and the highest 2% start at about 0.32. This excerpt belongs to a sample that is enriched for the highest values.",
  "data": [
    {"biological_target": "T1, Stp1 (UniProt B3LFK1)", "T1 sequence": "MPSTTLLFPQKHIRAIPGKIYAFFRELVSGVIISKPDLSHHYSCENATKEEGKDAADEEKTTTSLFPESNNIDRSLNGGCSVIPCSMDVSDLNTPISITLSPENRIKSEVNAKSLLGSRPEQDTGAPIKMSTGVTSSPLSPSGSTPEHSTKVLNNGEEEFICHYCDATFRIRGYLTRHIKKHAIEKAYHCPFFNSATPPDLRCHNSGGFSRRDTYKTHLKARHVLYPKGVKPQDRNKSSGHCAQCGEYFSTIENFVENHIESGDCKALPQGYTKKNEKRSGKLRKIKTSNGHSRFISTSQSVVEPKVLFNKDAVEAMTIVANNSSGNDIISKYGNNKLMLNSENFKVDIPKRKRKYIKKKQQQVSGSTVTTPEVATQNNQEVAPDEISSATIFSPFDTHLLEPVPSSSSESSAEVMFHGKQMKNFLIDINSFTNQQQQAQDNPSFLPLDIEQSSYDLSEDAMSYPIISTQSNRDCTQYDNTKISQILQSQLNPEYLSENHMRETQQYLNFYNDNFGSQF", "experiment": "PBM E-score (8-mer binding enrichment) (E-score (-0.5 to 0.5)); higher = stronger / more preferred TF binding", "details": "protein concentration: 200 nM; construct: GST-full length", "procedure,_shortened": "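Using PURExpress in vitro transcription/translation, GST-tagged yeast transcription factors were made in full-length or DNA-binding-domain form. These were applied at about 100-200 nM to double-stranded universal all-10-mer Agilent arrays, and bound protein was detected with fluorescent anti-GST. Scans were normalised with masliner before the Universal PBM Analysis Suite assigned E-scores to ungapped eight-base words pooled with their reverse complements.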", "values": [
      {"sequence": "AATACGGG", "PBM E-score": -0.0327},
      {"sequence": "AATGTCCT", "PBM E-score": -0.246},
      {"sequence": "ATACGGGA", "PBM E-score": 0.125},
      {"sequence": "ACTGGCTC", "PBM E-score": -0.267},
      {"sequence": "CAGGCCAG", "PBM E-score": -0.0909},
      {"sequence": "ATGAAGAC", "PBM E-score": 0.0861},
      {"sequence": "ACACGGCC", "PBM E-score": 0.344},
      {"sequence": "CCCGCAAC", "PBM E-score": 0.097},
      {"sequence": "CGCGCGGC", "PBM E-score": 0.483},
      {"sequence": "ATCCGCGG", "PBM E-score": 0.13},
      {"sequence": "AGTACGGG", "PBM E-score": -0.156},
      {"sequence": "ACGCCGGA", "PBM E-score": 0.00769},
      {"sequence": "CTGGCACA", "PBM E-score": -0.187},
      {"sequence": "AAACGGCG", "PBM E-score": 0.481},
      {"sequence": "CGGCTTGC", "PBM E-score": 0.37},
      {"sequence": "ATGTGGCC", "PBM E-score": 0.0349},
      {"sequence": "ATTGTGCG", "PBM E-score": 0.161},
      {"sequence": "CAAAGCCA", "PBM E-score": 0.0366},
      {"sequence": "CGCCGTAC", "PBM E-score": 0.487},
      {"sequence": "GCATGAGA", "PBM E-score": 0.151},
      {"sequence": "ACGAGGAT", "PBM E-score": -0.102},
      {"sequence": "CGGCACTA", "PBM E-score": 0.446},
      {"sequence": "CCCTAGGA", "PBM E-score": -0.314},
      {"sequence": "CCTCCATA", "PBM E-score": 0.0205},
      {"sequence": "GACGGCGC", "PBM E-score": 0.451},
      {"sequence": "CAGCGCGA", "PBM E-score": -0.0618},
      {"sequence": "ACCAGAGC", "PBM E-score": -0.0074},
      {"sequence": "AGGGCGAT", "PBM E-score": 0.0677},
      {"sequence": "CGGCGAGA", "PBM E-score": 0.325},
      {"sequence": "CTGCGGCC", "PBM E-score": 0.214},
      {"sequence": "GCCACGGA", "PBM E-score": 0.163},
      {"sequence": "TGAGAAAA", "PBM E-score": 0.116},
      {"sequence": "AGGGAAAA", "PBM E-score": 0.0119},
      {"sequence": "GGCCTCAC", "PBM E-score": -0.00507},
      {"sequence": "GCGCAAAA", "PBM E-score": 0.227},
      {"sequence": "ACCGGCAT", "PBM E-score": 0.0121},
      {"sequence": "GGAGCCAC", "PBM E-score": -0.246},
      {"sequence": "GAAACGAC", "PBM E-score": 0.0801},
      {"sequence": "AGCCAGCA", "PBM E-score": -0.297},
      {"sequence": "AGTGCGGG", "PBM E-score": -0.0896},
      {"sequence": "CTCCTGCA", "PBM E-score": -0.244},
      {"sequence": "GCCGCAAC", "PBM E-score": 0.366},
      {"sequence": "AAGGCACG", "PBM E-score": 0.397},
      {"sequence": "ACGAGCCT", "PBM E-score": -0.0868},
      {"sequence": "GACTACGC", "PBM E-score": -0.174},
      {"sequence": "TCCGTGAA", "PBM E-score": 0.0172},
      {"sequence": "ATGGGAAC", "PBM E-score": -0.132},
      {"sequence": "ATATGCCG", "PBM E-score": 0.347},
      {"sequence": "TCTCAACA", "PBM E-score": 0.0271},
      {"sequence": "GTCGGCAA", "PBM E-score": 0.0611},
      {"sequence": "ACCGTGCG", "PBM E-score": 0.371},
      {"sequence": "GGAAGGAA", "PBM E-score": -0.0797},
      {"sequence": "AGACATTC", "PBM E-score": -0.19},
      {"sequence": "GGGCGTAA", "PBM E-score": -0.0217},
      {"sequence": "TATATATA", "PBM E-score": 0.345},
      {"sequence": "GAAGGCGC", "PBM E-score": 0.333},
      {"sequence": "AAAGTCTG", "PBM E-score": -0.115},
      {"sequence": "GCCGTAAA", "PBM E-score": 0.369},
      {"sequence": "ATTTCAAA", "PBM E-score": 0.134},
      {"sequence": "ATCCTGCA", "PBM E-score": -0.159},
      {"sequence": "GAACGGGA", "PBM E-score": -0.0828},
      {"sequence": "ATGGTAAA", "PBM E-score": 0.0118},
      {"sequence": "ATCATTCG", "PBM E-score": 0.119},
      {"sequence": "CCTTTCCG", "PBM E-score": 0.0145},
      {"sequence": "CCTCTCTA", "PBM E-score": -0.212},
      {"sequence": "AAGCCGTG", "PBM E-score": 0.419},
      {"sequence": "CGGACGGA", "PBM E-score": -0.0178},
      {"sequence": "GTGAGGCA", "PBM E-score": 0.367},
      {"sequence": "AGGGGGCG", "PBM E-score": -0.0306},
      {"sequence": "AAGGCATC", "PBM E-score": 0.292},
      {"sequence": "AAGGCGCC", "PBM E-score": 0.424},
      {"sequence": "CCCGTGCG", "PBM E-score": 0.332},
      {"sequence": "ATATTAGG", "PBM E-score": 0.0795},
      {"sequence": "ACCTGTAA", "PBM E-score": 0.00569},
      {"sequence": "AGTCTGTA", "PBM E-score": -0.18},
      {"sequence": "ATACAGCC", "PBM E-score": -0.0239},
      {"sequence": "AGGGCGCA", "PBM E-score": 0.205},
      {"sequence": "ACCGCGCT", "PBM E-score": 0.077},
      {"sequence": "ATTACGGG", "PBM E-score": -0.199},
      {"sequence": "AACCAAAG", "PBM E-score": 0.0816},
      {"sequence": "AGAGCTTG", "PBM E-score": -0.106},
      {"sequence": "CAGGATTC", "PBM E-score": -0.173},
      {"sequence": "ACTACTGA", "PBM E-score": -0.0374},
      {"sequence": "CAAGGCCG", "PBM E-score": 0.103},
      {"sequence": "CGCGCGCG", "PBM E-score": 0.405},
      {"sequence": "CGCCTTCC", "PBM E-score": 0.206},
      {"sequence": "GAAACGGC", "PBM E-score": 0.462},
      {"sequence": "CTTCAAGC", "PBM E-score": 0.0107},
      {"sequence": "CTCCGTGC", "PBM E-score": 0.228},
      {"sequence": "CGATCGAG", "PBM E-score": 0.0366},
      {"sequence": "AGACCCTC", "PBM E-score": -0.313},
      {"sequence": "ACCGCCTC", "PBM E-score": -0.0359},
      {"sequence": "GAACTGAC", "PBM E-score": 0.0623},
      {"sequence": "ATCAGCAT", "PBM E-score": 0.0572},
      {"sequence": "ACTGGTCA", "PBM E-score": -0.105},
      {"sequence": "AGGGCGAC", "PBM E-score": 0.015},
      {"sequence": "GGGCTAGA", "PBM E-score": -0.142},
      {"sequence": "CAGTGTCA", "PBM E-score": 0.0177},
      {"sequence": "ACCGCGGG", "PBM E-score": 0.0822},
      {"sequence": "GAACAGGC", "PBM E-score": -0.0513},
      {"sequence": "ACATGTAT", "PBM E-score": 0.0569},
      {"sequence": "CGCGCAGA", "PBM E-score": 0.22},
      {"sequence": "ACGGCGAT", "PBM E-score": 0.479},
      {"sequence": "TGAGGCAA", "PBM E-score": 0.234},
      {"sequence": "AGCCAAAG", "PBM E-score": -0.00729},
      {"sequence": "CGAGGGCG", "PBM E-score": -0.052},
      {"sequence": "CAGCACTA", "PBM E-score": -0.0254},
      {"sequence": "CAGGGCGC", "PBM E-score": 0.363},
      {"sequence": "ATGCCGAC", "PBM E-score": 0.0658},
      {"sequence": "GCCGTATA", "PBM E-score": 0.475},
      {"sequence": "CAAACGCC", "PBM E-score": 0.258},
      {"sequence": "ACGCGGTC", "PBM E-score": -0.0102}
    ]}
  ]
}
